Assay outcomes deposited in PubChem by Broad Institute.
Shown is part of a subset that was picked to be rich in hits.
CD40 NFkB inh: CD40 pathway inhibition in BL2 cells | inhibition, % at 10 µM | 83,000 tested, 0.94% active | BL2 NF-kB luciferase reporter, CD40L-induced, 4 h;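 active = mean inhibition of at least 50% with a set share of replicates also reaching that level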;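 note: 0% = neutral control wells and 100% = IKK inhibitor VII at 50 µM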
* marks the source's active call; other numbers are inactive results; i = inactive; + = active, no number; [ ] = dose if it differs, or a comment.

SMILES	CD40 NFkB inh
C[C@@H]1CCCCO[C@@H](CN(C)CC2CCCCC2)[C@H](C)CN([C@H](C)CO)C(=O)c2cc(NC(=O)Nc3ccc(C(F)(F)F)cc3)ccc2O1	-8.4
CCOC(=O)c1nc(C)[nH]c1C(=O)OCC	-1.5
COc1cccc2sc(N3CCN(C(=O)c4ccc([N+](=O)[O-])o4)CC3)nc12	76.1*
C[C@@H]1CN([C@H](C)CO)C(=O)c2cc(NC(=O)NC3CCCCC3)ccc2O[C@@H](C)CCCCO[C@@H]1CN(C)Cc1ccc(Cl)c(Cl)c1	0.0
O=C(N[C@@H]1CC[C@@H](CCNS(=O)(=O)c2ccc(F)cc2)O[C@H]1CO)C1CCC1	2.0[25 µM]
O=C(C[C@@H]1CC[C@H]2[C@@H](COC[C@@H](O)CN2Cc2cc(F)ccc2F)O1)NCc1ccc(Oc2ccccc2)cc1	50.8*[25 µM]
CC(=O)N/C(N)=N/c1nc(=O)c2ccccc2s1	-97.3
O=C([C@@H]1[C@@H](CO)[C@@H]2Cn3c(cccc3=O)[C@H]1N2)N1CCc2ccccc2C1	-3.4[25 µM]
C[C@H]1CCCCO[C@@H](CN(C)Cc2ccc(C(F)(F)F)cc2)[C@@H](C)CN([C@@H](C)CO)C(=O)c2cc(NC(=O)Nc3cccc4ccccc34)ccc2O1	18.1[25 µM]
O=C(C1CCOCC1)N1C[C@@H]2[C@H](c3ccccc31)[C@H](CO)N2C(=O)Nc1cccc(F)c1	0.6
C[C@@H]1CN([C@@H](C)CO)C(=O)c2ccccc2-c2ccccc2CO[C@@H]1CN(C)Cc1ccc(Oc2ccccc2)cc1	61.6*[25 µM]
O=C(Cn1ncc(Cl)c(Cl)c1=O)c1ccc2c(c1)OCCO2	97.8*
COc1ccccc1NC(=O)N1C[C@H]2[C@@H](c3ccccc31)[C@H](CO)N2Cc1ccccc1F	-19.4[25 µM]
O=C(c1ccccc1)N1C[C@H]2[C@@H](c3ccccc31)[C@@H](CO)N2S(=O)(=O)c1ccccc1	7.3[25 µM]
COc1ccccc1CN(C)C[C@H]1OCc2ccccc2-c2c(n(C)c3ccccc23)C(=O)N([C@@H](C)CO)C[C@@H]1C	0.8[25 µM]
CN1c2ccc(-c3cccc(F)c3)cc2[C@H]2[C@H](CCN2C(=O)C2CC2)[C@H]1CO	52.8*
C[C@@H]1CN([C@H](C)CO)C(=O)CCCn2cc(nn2)CO[C@H]1CN(C)Cc1cccc2c1OCCCO2	-19.5[25 µM]
Cc1[nH]c2ccccc2c1CCO	17.5
COc1cccc(NC(=O)N(C)C[C@@H]2OCc3ccccc3-c3c(n(C)c4ccccc34)C(=O)N([C@H](C)CO)C[C@H]2C)c1	-2.3
C[C@@H]1CN([C@H](C)CO)C(=O)Cc2cc(NC(=O)Nc3ccc(C(F)(F)F)cc3)ccc2O[C@@H]1CN(C)CC1CCCCC1	32.1
O=C(NC1CCCC1)N1CC(=O)N2[C@H](CO)[C@@H](c3ccc(-c4cccc(F)c4)cc3)[C@@H]2C1	-1.3
COCC(=O)N1[C@@H](CO)[C@H](c2ccccc2)[C@@H]1CNC(=O)c1ccccn1	0.0
CN1c2ccc(C3=CCCCC3)cc2[C@@H]2[C@@H](CCN2C(=O)NC2CCCC2)[C@H]1CO	-8.0[25 µM]
C[C@H]1CN([C@@H](C)CO)C(=O)c2c(c3ccccc3n2C)-c2ccccc2CO[C@H]1CN(C)C(=O)c1ccncc1	0.3
O=C(C[C@@H]1CC[C@H]2[C@@H](COC[C@H](O)CN2CC2CCCC2)O1)NCc1ccc(Cl)cc1	5.7
SMILES	CD40 NFkB inh
Cc1noc(C)c1NC(=O)N(C)C[C@@H]1OCc2ccccc2-c2ccccc2C(=O)N([C@H](C)CO)C[C@@H]1C	-14.1[25 µM]
O=C(Nc1ccccc1F)N1C[C@H]2[C@@H](c3ccccc31)[C@@H](CO)N2C(=O)C1CCOCC1	-49.3
C[C@@H]1CN([C@H](C)CO)C(=O)Cc2cc(NS(=O)(=O)c3ccc(F)cc3)ccc2O[C@H]1CN(C)Cc1ccc(C(F)(F)F)cc1	55.7*
CNC[C@H]1OCCCC[C@H](C)Oc2ccc(NS(=O)(=O)c3ccc(F)cc3)cc2C(=O)N([C@@H](C)CO)C[C@@H]1C	-16.7[25 µM]
CC=Cc1ccc2n(c1=O)C[C@H]1[C@H](CO)[C@@H](C(=O)NCCc3ccncc3)[C@@H]2N1Cc1ccncc1 (mixture of isomers)	-2.0[25 µM]
CC(C)c1cccc(NC(=O)C[C@H]2CC[C@H]3[C@@H](COc4ccc(NS(=O)(=O)c5ccccc5Cl)cc4C(=O)N3C)O2)c1	23.6[25 µM]
O=C(C1CCCC1)N1[C@H](CO)[C@@H]2c3ccccc3N(S(=O)(=O)c3ccc(F)cc3)C[C@@H]21	3.7
COc1ccccc1C#Cc1ccc([C@H]2[C@@H](C#N)N(C(=O)C3CC3)[C@@H]2CO)cc1	-3.8
c1ccc(OCCSc2nnnn2-c2ccccc2)cc1	-20.1
Nc1cccc2nc3ccccc3cc12	+
COc1ccccc1NC(=O)N[C@H]1CC[C@@H](CCNS(=O)(=O)c2ccc(Cl)cc2)O[C@H]1CO	-15.7[25 µM]
COc1ccccc1C(=O)Nc1ccc2c(c1)C(=O)N(C)[C@H]1CC[C@H](CC(=O)Nc3cc(F)ccc3F)O[C@@H]1CO2	30.4[25 µM]
COc1ccc(S(=O)(=O)N2CC3(CN(C(=O)CN(C)C)[C@H](CO)c4c3c3ccc(OC)cc3n4C)C2)cc1	7.5[25 µM]
COc1nnc(-c2ccc(C)c(S(=O)(=O)NCC3CCCO3)c2)c2ccccc12 (stereo not given)	-0.1
COc1ccc2c3c([nH]c2c1)[C@H](CO)N(C(=O)NC(C)C)CC31CCN(C(=O)c2cnccn2)CC1	0.5[25 µM]
CC(=O)Nc1ccc2c(c1)Cc1ccc(Cl)cc1-2	-51.4
COc1ccc(CN(C)C[C@H]2Oc3c(NC(=O)c4cnccn4)cccc3C(=O)N([C@@H](C)CO)C[C@@H]2C)cc1	-19.0[25 µM]
CO[C@H](CN(C)C(=O)c1cnccn1)[C@@H](C)CN([C@H](C)CO)S(=O)(=O)c1ccccc1	7.9[25 µM]
Cc1ccnc(Nc2nc3ccccc3o2)n1	67.8*
O=C(c1cccc(F)c1)N1CC2(C1)[C@@H](c1ccccc1)[C@@H](CO)N2Cc1ccccn1	12.3[25 µM]
CO[C@@H]1CN(C)C(=O)c2cc(NC(=O)C3CCOCC3)ccc2OC[C@@H](C)N(CC2CC2)C[C@H]1C	-4.7
O=C(C[C@H]1C[C@H]2c3cc(NC(=O)c4cccnc4)ccc3O[C@H]2[C@@H](CO)O1)NC1CCCCC1	-1.5[25 µM]
C[C@@H]1CCCCO[C@H](CN(C)Cc2ccc(C(F)(F)F)cc2)[C@H](C)CN([C@@H](C)CO)C(=O)c2cc(NS(=O)(=O)c3ccc(Cl)cc3)ccc2O1	30.6
C/C=C/c1ccc([C@H]2[C@H](CO)N(C(C)=O)[C@H]2CN(C)C(=O)CN(C)C)cc1	3.7
COC(=O)c1nn(-c2ccccc2)c(-c2ccccc2)c1C(=O)c1ccccc1	7.4
SMILES	CD40 NFkB inh
CCN1[C@@H]2c3ccc(-c4ccccc4OC)c(=O)n3C[C@@H]2[C@@H](CO)[C@@H]1C(=O)NCc1ccc(F)cc1	14.0[25 µM]
CNC(=S)NN=C(C)CCCC(C)=NNC(=S)NC	71.2*
CC(C)NC(=O)N1[C@@H](CO)[C@@H]2c3ccccc3N(C(=O)Nc3ccccc3)C[C@@H]21	-13.5
CC(C)C(=O)NC(c1ccc([N+](=O)[O-])cc1)c1c(O)ccc2ccccc12 (stereo not given)	11.4
C[C@@H]1CN([C@@H](C)CO)C(=O)c2cc(NS(C)(=O)=O)ccc2O[C@@H]1CN(C)CC1CC1	-4.2
Cc1ccccc1NC(=O)c1nc(S(C)(=O)=O)ncc1Cl	104.4*
CN1c2ccc(-c3cccc(F)c3)cc2[C@@H]2[C@@H](CCN2C(=O)C2CCC2)[C@H]1CO	-18.9[25 µM]
O=C(c1nnsc1S(=O)(=O)c1ccc(Cl)cc1)N1CCOCC1	96.6*
CCN(CC(=O)Nc1c(F)cccc1F)C(=O)/C=C/c1ccc2ccccc2n1	-8.9
Fc1ccc(-c2nnc(NC3=NCCCCC3)o2)cc1	73.7*
O=C(N1CCOCC1)N1CCN(S(=O)(=O)c2ccc(Cl)cc2)C1	6.1
CCc1nnc(NC(=O)C2CCCN(C(=O)c3ccc(Cl)cc3)C2)s1 (stereo not given)	-40.5
COc1ccc(/C=C\c2nc(=O)c3ccccc3o2)cc1	46.2*
COC(=O)c1cc(=O)c2ccc(OC)cc2o1	-3.8
C[C@@H]1CN([C@H](C)CO)C(=O)c2cc(-c3cccc(F)c3)cnc2O[C@H]1CN(C)C(=O)C1CC1	-0.1
Nc1ncnc2nc(-c3ccc(N4CCOCC4)nc3)cc(-c3cccc(Br)c3)c12	-20.2[25 µM]
CC(C)COC(=O)N(C)C[C@H]1OCc2ccccc2-c2c(n(C)c3ccccc23)C(=O)N([C@@H](C)CO)C[C@H]1C	27.0[25 µM]
Cc1c(C(=O)NCCc2ccccc2)oc2ccc(S(=O)(=O)N3CCOCC3)cc12	-15.5
